Measurements published in paper PMC11006913.
Changes are numbered by the printed parent chain.

Assays:
Assay in all cases: PBM; 200 nM protein, PBS
Details in all cases: dsDNA, one strand shown
SIX6 [1] = molecular target: T1, SIX6 (Homo sapiens, UniProt O95475 114-200, L167I)
T1 sequence: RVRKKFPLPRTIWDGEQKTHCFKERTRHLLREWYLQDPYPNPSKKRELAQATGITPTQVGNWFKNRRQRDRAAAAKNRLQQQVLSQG

SIX6 [2] = molecular target: T2, SIX6 (Homo sapiens, UniProt O95475 114-200, L143V)
T2 sequence: T1 sequence with L30V, I54L

SIX6 [3] = molecular target: T3, SIX6 (Homo sapiens, UniProt O95475 114-200, H141N)
T3 sequence: T1 sequence with H28N, I54L

SIX6 [4] = molecular target: T4, SIX6 (Homo sapiens, UniProt O95475 114-200, T165P)
T4 sequence: T1 sequence with T52P, I54L

SIX6 [5] = molecular target: T5, SIX6 (Homo sapiens, UniProt O95475 114-200, L167M)
T5 sequence: T1 sequence with I54M

SIX6 [6] = molecular target: T6, SIX6 (Homo sapiens, UniProt O95475 114-200, L143M)
T6 sequence: T1 sequence with L30M, I54L

SIX6 [7] = molecular target: T7, SIX6 (Homo sapiens, UniProt O95475 114-200, L143I)
T7 sequence: T1 sequence with L30I, I54L

SIX6 [8] = molecular target: T8, SIX6 (Homo sapiens, UniProt O95475 114-200, T165G)
T8 sequence: T1 sequence with T52G, I54L

SIX6 [9] = molecular target: T9, SIX6 (Homo sapiens, UniProt O95475 114-200, T139Q)
T9 sequence: T1 sequence with T26Q, I54L

SIX6 [10] = molecular target: T10, SIX6 (Homo sapiens, UniProt O95475 114-200, T165A)
T10 sequence: T1 sequence with T52A, I54L

SIX6 [11] = molecular target: T11, SIX6 (Homo sapiens, UniProt O95475 114-200, L167V)
T11 sequence: T1 sequence with I54V

SIX6 [12] = molecular target: T12, SIX6 (Homo sapiens, UniProt O95475 114-200)
T12 sequence: T1 sequence with I54L

SIX6 [13] = molecular target: T13, SIX6 (Homo sapiens, UniProt O95475 114-200, T165I)
T13 sequence: T1 sequence with T52I, I54L

Sequence | binding signal (SIX6 [1]) | binding signal (SIX6 [2]) | binding signal (SIX6 [3]) | binding signal (SIX6 [4]) | binding signal (SIX6 [5]) | binding signal (SIX6 [6]) | binding signal (SIX6 [7]) | binding signal (SIX6 [8]) | binding signal (SIX6 [9]) | binding signal (SIX6 [10]) | binding signal (SIX6 [11]) | binding signal (SIX6 [12]) | binding signal (SIX6 [13])
ATTATACC | 10.8 upbm affinity estimate (log intensity, higher = more binding, comparable within an allelic series) | 10.3 upbm affinity estimate (log intensity, higher = more binding, comparable within an allelic series) | 10.7 upbm affinity estimate (log intensity, higher = more binding, comparable within an allelic series) | 10.1 upbm affinity estimate (log intensity, higher = more binding, comparable within an allelic series) | 10.5 upbm affinity estimate (log intensity, higher = more binding, comparable within an allelic series) | 10.8 upbm affinity estimate (log intensity, higher = more binding, comparable within an allelic series) | 10.3 upbm affinity estimate (log intensity, higher = more binding, comparable within an allelic series) | 10.8 upbm affinity estimate (log intensity, higher = more binding, comparable within an allelic series) | 10.8 upbm affinity estimate (log intensity, higher = more binding, comparable within an allelic series) | 10.7 upbm affinity estimate (log intensity, higher = more binding, comparable within an allelic series) | 10.5 upbm affinity estimate (log intensity, higher = more binding, comparable within an allelic series) | 10.7 upbm affinity estimate (log intensity, higher = more binding, comparable within an allelic series) | 10.6 upbm affinity estimate (log intensity, higher = more binding, comparable within an allelic series)
ACGTATCA | 11.3 upbm affinity estimate (log intensity, higher = more binding, comparable within an allelic series) | 10.3 upbm affinity estimate (log intensity, higher = more binding, comparable within an allelic series) | 11.3 upbm affinity estimate (log intensity, higher = more binding, comparable within an allelic series) | 9.82 upbm affinity estimate (log intensity, higher = more binding, comparable within an allelic series) | 10.7 upbm affinity estimate (log intensity, higher = more binding, comparable within an allelic series) | 11.1 upbm affinity estimate (log intensity, higher = more binding, comparable within an allelic series) | 10.4 upbm affinity estimate (log intensity, higher = more binding, comparable within an allelic series) | 11.3 upbm affinity estimate (log intensity, higher = more binding, comparable within an allelic series) | 11.3 upbm affinity estimate (log intensity, higher = more binding, comparable within an allelic series) | 11.2 upbm affinity estimate (log intensity, higher = more binding, comparable within an allelic series) | 11.1 upbm affinity estimate (log intensity, higher = more binding, comparable within an allelic series) | 11.1 upbm affinity estimate (log intensity, higher = more binding, comparable within an allelic series) | 11 upbm affinity estimate (log intensity, higher = more binding, comparable within an allelic series)
CGGGGACC | 8.99 upbm affinity estimate (log intensity, higher = more binding, comparable within an allelic series) | 8.83 upbm affinity estimate (log intensity, higher = more binding, comparable within an allelic series) | 8.99 upbm affinity estimate (log intensity, higher = more binding, comparable within an allelic series) | 8.96 upbm affinity estimate (log intensity, higher = more binding, comparable within an allelic series) | 8.97 upbm affinity estimate (log intensity, higher = more binding, comparable within an allelic series) | 8.88 upbm affinity estimate (log intensity, higher = more binding, comparable within an allelic series) | 8.86 upbm affinity estimate (log intensity, higher = more binding, comparable within an allelic series) | 8.9 upbm affinity estimate (log intensity, higher = more binding, comparable within an allelic series) | 8.95 upbm affinity estimate (log intensity, higher = more binding, comparable within an allelic series) | 8.92 upbm affinity estimate (log intensity, higher = more binding, comparable within an allelic series) | 8.99 upbm affinity estimate (log intensity, higher = more binding, comparable within an allelic series) | 8.89 upbm affinity estimate (log intensity, higher = more binding, comparable within an allelic series) | 8.91 upbm affinity estimate (log intensity, higher = more binding, comparable within an allelic series)
AGGGCCCG | 8.98 upbm affinity estimate (log intensity, higher = more binding, comparable within an allelic series) | 8.79 upbm affinity estimate (log intensity, higher = more binding, comparable within an allelic series) | 8.98 upbm affinity estimate (log intensity, higher = more binding, comparable within an allelic series) | 8.84 upbm affinity estimate (log intensity, higher = more binding, comparable within an allelic series) | 8.98 upbm affinity estimate (log intensity, higher = more binding, comparable within an allelic series) | 8.93 upbm affinity estimate (log intensity, higher = more binding, comparable within an allelic series) | 8.9 upbm affinity estimate (log intensity, higher = more binding, comparable within an allelic series) | 8.99 upbm affinity estimate (log intensity, higher = more binding, comparable within an allelic series) | 9.07 upbm affinity estimate (log intensity, higher = more binding, comparable within an allelic series) | 8.92 upbm affinity estimate (log intensity, higher = more binding, comparable within an allelic series) | 8.93 upbm affinity estimate (log intensity, higher = more binding, comparable within an allelic series) | 8.95 upbm affinity estimate (log intensity, higher = more binding, comparable within an allelic series) | 8.9 upbm affinity estimate (log intensity, higher = more binding, comparable within an allelic series)
GATACACC | 11.1 upbm affinity estimate (log intensity, higher = more binding, comparable within an allelic series) | 10.4 upbm affinity estimate (log intensity, higher = more binding, comparable within an allelic series) | 11.1 upbm affinity estimate (log intensity, higher = more binding, comparable within an allelic series) | 9.65 upbm affinity estimate (log intensity, higher = more binding, comparable within an allelic series) | 10.7 upbm affinity estimate (log intensity, higher = more binding, comparable within an allelic series) | 10.9 upbm affinity estimate (log intensity, higher = more binding, comparable within an allelic series) | 10.4 upbm affinity estimate (log intensity, higher = more binding, comparable within an allelic series) | 11.2 upbm affinity estimate (log intensity, higher = more binding, comparable within an allelic series) | 11.2 upbm affinity estimate (log intensity, higher = more binding, comparable within an allelic series) | 11.1 upbm affinity estimate (log intensity, higher = more binding, comparable within an allelic series) | 10.9 upbm affinity estimate (log intensity, higher = more binding, comparable within an allelic series) | 11.1 upbm affinity estimate (log intensity, higher = more binding, comparable within an allelic series) | 10.9 upbm affinity estimate (log intensity, higher = more binding, comparable within an allelic series)
GCAGTGGC | 8.87 upbm affinity estimate (log intensity, higher = more binding, comparable within an allelic series) | 8.89 upbm affinity estimate (log intensity, higher = more binding, comparable within an allelic series) | 8.95 upbm affinity estimate (log intensity, higher = more binding, comparable within an allelic series) | 8.89 upbm affinity estimate (log intensity, higher = more binding, comparable within an allelic series) | 8.96 upbm affinity estimate (log intensity, higher = more binding, comparable within an allelic series) | 8.94 upbm affinity estimate (log intensity, higher = more binding, comparable within an allelic series) | 8.96 upbm affinity estimate (log intensity, higher = more binding, comparable within an allelic series) | 8.99 upbm affinity estimate (log intensity, higher = more binding, comparable within an allelic series) | 8.93 upbm affinity estimate (log intensity, higher = more binding, comparable within an allelic series) | 8.93 upbm affinity estimate (log intensity, higher = more binding, comparable within an allelic series) | 8.89 upbm affinity estimate (log intensity, higher = more binding, comparable within an allelic series) | 8.98 upbm affinity estimate (log intensity, higher = more binding, comparable within an allelic series) | 8.94 upbm affinity estimate (log intensity, higher = more binding, comparable within an allelic series)
